Results on one sequence are retold here after paper PMC7862700, “An all-to-all approach to the identification of sequence-specific readers for epigenetic DNA modifications on cytosine”.

What all share (assay): DAPPL (digital affinity profiling via proximity ligation, sequencing); 10 mM Tris-HCl pH 7.5, 50 mM NaCl, 1 mM DTT, 4% glycerol, room temperature, 30 min; GST-TFs on glutathione beads, 16-mer random dsDNA library, 0.1% formaldehyde crosslink after washing; high values mean tight binding
Experiment [1] deals with T1, FEV (Homo sapiens, UniProt Q99581 1-238).
T1 sequence: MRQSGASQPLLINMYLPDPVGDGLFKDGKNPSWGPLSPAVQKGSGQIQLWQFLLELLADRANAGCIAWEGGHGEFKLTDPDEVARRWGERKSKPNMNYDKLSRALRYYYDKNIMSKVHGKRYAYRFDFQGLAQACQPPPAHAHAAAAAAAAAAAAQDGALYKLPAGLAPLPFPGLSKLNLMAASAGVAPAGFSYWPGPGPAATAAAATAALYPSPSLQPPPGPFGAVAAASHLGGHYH
Particulars: protein: recombinant; tags: N-terminal GST; dsDNA, one strand shown. A digest of the protocol:
(§1)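 Binding signal is each hexamer's read frequency for a factor divided by its frequency in the tag-only sample. The factors were GST-fused human transcription factors from yeast, captured on glutathione beads, DNA-barcoded and pooled with that sample. Pools were incubated with 200 nmole of a random double-stranded 16-mer DNA library in Tris/NaCl/DTT/glycerol buffer at room temperature for 30 min, then washed, crosslinked with 0.1% formaldehyde, proximity-ligated with BsaI/T4 ligase (1 h, 37 °C), PCR-amplified and sequenced on an Illumina NextSeq500.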

Experiment [2] has as its target ETV5 (Homo sapiens, UniProt P41161 1-510). Particulars: protein: recombinant; tags: N-terminal GST; dsDNA, one strand shown. A digest of the protocol: as §1
Experiment [3] deals with HSF1 (Homo sapiens, UniProt Q00613 1-529). Particulars: protein: recombinant; tags: N-terminal GST; chain copies: 3; dsDNA, one strand shown. A digest of the protocol: as §1
Experiment [4] addresses T2, SPIC (Homo sapiens, UniProt Q8N5J4 1-248).
T2 sequence: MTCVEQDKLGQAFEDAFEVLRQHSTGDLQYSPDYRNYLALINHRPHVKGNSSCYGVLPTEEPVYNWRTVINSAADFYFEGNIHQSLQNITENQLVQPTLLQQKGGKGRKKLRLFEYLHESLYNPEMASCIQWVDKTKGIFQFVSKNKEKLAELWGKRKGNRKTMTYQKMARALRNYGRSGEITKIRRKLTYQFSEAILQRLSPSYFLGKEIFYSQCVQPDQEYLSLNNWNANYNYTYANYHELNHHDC
Particulars: protein: recombinant; tags: N-terminal GST; dsDNA, one strand shown. In short, it runs like this: as §1

For experiment [5], the target named is ELF4 (Homo sapiens, UniProt Q99607 1-663). The conditions noted are these: protein: recombinant; tags: N-terminal GST; dsDNA, one strand shown. A digest of the protocol: as §1
Experiment [6] concerns the target T3, ELK4 (Homo sapiens, UniProt P28324-2 1-405).
T3 sequence: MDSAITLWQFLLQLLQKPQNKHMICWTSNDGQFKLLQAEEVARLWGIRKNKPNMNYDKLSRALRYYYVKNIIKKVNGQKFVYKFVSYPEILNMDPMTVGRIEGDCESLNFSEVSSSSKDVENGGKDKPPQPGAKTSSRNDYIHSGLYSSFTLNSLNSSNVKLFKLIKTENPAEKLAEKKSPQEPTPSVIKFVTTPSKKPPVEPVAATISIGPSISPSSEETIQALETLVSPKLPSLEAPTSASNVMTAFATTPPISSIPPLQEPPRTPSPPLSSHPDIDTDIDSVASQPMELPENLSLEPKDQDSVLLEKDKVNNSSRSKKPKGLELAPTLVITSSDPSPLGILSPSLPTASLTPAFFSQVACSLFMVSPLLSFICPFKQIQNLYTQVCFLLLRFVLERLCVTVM
Particulars: protein: recombinant; tags: N-terminal GST; dsDNA, one strand shown. In short, it runs like this: as §1

The target of experiment [7] is T4, ETV2 (Homo sapiens, UniProt O00321 1-342).
T4 sequence: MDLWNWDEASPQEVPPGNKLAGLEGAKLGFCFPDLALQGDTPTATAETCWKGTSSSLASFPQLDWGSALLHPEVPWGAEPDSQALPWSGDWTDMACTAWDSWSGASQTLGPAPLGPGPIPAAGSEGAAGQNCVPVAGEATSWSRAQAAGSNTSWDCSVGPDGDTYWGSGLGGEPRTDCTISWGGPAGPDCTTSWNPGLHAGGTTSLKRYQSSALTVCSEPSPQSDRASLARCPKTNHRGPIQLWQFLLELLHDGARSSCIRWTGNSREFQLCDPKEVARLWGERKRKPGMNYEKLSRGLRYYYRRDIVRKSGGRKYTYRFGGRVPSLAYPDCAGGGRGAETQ
The conditions noted are these: protein: recombinant; tags: N-terminal GST; dsDNA, one strand shown. In short, it runs like this: as §1

Experiment [8] addresses T5, ELF3 (Homo sapiens, UniProt P78545 1-371).
T5 sequence: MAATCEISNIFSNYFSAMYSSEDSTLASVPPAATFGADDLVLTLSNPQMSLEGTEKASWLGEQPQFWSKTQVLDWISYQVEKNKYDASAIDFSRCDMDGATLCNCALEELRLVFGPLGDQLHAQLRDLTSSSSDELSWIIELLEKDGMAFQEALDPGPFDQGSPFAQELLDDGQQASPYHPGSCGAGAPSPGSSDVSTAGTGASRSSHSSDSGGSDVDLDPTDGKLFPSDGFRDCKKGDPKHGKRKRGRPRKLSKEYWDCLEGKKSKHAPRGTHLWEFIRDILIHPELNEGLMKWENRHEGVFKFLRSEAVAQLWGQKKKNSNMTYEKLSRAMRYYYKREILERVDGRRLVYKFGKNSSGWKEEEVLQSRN
Particulars: protein: recombinant; tags: N-terminal GST; dsDNA, one strand shown. In short, it runs like this: as §1

Experiment [9] concerns the target CRX (Homo sapiens, UniProt O43186 1-299). Particulars: protein: recombinant; tags: N-terminal GST; dsDNA, one strand shown. In short, it runs like this: as §1
Experiment [10] deals with ETV1 (Homo sapiens, UniProt P50549 1-477). The conditions noted are these: protein: recombinant; tags: N-terminal GST; dsDNA, one strand shown. A digest of the protocol: as §1
For experiment [11], the target named is T6, ERF (Homo sapiens, UniProt P50548 1-548).
T6 sequence: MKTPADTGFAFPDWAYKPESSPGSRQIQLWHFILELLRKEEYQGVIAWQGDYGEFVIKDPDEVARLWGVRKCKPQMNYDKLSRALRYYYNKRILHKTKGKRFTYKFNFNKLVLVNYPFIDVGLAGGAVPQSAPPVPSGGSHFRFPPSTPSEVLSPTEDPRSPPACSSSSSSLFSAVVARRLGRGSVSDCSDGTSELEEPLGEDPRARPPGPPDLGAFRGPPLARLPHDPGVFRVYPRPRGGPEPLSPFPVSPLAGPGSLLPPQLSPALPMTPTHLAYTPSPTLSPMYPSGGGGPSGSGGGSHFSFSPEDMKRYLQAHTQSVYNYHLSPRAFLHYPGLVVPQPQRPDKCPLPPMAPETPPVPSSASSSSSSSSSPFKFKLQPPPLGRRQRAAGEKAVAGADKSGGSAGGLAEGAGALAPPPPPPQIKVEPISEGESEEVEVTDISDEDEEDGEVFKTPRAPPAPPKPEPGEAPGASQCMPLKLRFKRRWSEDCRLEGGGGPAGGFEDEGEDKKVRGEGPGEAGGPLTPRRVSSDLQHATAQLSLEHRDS
Particulars: protein: recombinant; tags: N-terminal GST; dsDNA, one strand shown. In short, it runs like this:
as §1

For experiment [12], the target named is T7, ETV3L (Homo sapiens, UniProt Q6ZN32 1-361).
T7 sequence: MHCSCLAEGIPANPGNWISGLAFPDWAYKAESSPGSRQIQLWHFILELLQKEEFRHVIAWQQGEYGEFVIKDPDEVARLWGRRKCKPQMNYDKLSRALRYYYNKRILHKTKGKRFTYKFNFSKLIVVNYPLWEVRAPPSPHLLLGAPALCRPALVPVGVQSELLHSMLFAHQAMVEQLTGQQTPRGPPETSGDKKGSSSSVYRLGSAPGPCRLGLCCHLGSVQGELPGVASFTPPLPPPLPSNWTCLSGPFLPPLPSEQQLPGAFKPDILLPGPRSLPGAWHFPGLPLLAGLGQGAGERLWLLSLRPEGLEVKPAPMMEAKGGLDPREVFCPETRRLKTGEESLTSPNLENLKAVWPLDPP
Particulars: protein: recombinant; tags: N-terminal GST; dsDNA, one strand shown. In short, it runs like this:
as §1

The target in experiment [13] is T8, ETS2 (Homo sapiens, UniProt P15036 1-469).
T8 sequence: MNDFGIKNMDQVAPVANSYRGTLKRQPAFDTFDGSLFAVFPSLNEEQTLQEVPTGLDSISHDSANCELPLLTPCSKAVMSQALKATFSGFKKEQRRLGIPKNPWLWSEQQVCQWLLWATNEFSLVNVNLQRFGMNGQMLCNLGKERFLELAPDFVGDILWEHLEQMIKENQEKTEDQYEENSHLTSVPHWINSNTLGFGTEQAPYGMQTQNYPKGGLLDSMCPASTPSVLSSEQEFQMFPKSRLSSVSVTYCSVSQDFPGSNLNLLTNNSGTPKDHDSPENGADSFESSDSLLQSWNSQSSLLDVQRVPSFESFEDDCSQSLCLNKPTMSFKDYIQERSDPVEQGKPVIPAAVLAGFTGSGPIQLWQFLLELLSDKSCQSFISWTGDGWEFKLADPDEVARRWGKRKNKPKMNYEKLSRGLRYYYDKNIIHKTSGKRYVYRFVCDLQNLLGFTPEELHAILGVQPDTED
The conditions noted are these: protein: recombinant; tags: N-terminal GST; dsDNA, one strand shown. A digest of the protocol: as §1

Experiment [14] addresses T9, SPDEF (Homo sapiens, UniProt O95238 1-335).
T9 sequence: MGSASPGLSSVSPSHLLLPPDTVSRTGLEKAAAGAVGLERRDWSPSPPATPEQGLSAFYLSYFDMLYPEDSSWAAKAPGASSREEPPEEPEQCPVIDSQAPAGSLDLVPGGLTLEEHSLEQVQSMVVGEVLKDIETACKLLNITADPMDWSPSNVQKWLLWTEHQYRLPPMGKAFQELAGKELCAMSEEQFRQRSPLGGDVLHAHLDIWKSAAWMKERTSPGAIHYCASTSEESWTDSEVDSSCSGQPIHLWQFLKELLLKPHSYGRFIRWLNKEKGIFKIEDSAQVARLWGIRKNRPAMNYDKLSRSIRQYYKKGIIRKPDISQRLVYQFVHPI
Particulars: protein: recombinant; tags: N-terminal GST; dsDNA, one strand shown. In short, it runs like this:
as §1

The target in experiment [15] is T10, ETV7 (Homo sapiens, UniProt Q9Y603 1-341).
T10 sequence: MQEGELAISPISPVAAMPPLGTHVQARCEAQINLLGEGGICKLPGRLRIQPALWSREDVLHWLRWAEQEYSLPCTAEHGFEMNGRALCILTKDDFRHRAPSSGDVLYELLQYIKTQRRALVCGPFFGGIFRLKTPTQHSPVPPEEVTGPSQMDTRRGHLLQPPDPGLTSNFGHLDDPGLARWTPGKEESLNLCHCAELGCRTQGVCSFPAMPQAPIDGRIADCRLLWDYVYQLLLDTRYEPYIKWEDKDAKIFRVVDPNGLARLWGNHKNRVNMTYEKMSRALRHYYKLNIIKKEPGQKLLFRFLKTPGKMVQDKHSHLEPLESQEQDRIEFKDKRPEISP
Particulars: protein: recombinant; tags: N-terminal GST; dsDNA, one strand shown. In short, it runs like this: as §1

Experiment [16] has as its target T11, ELF5 (Homo sapiens, UniProt Q9UKW6-2 1-255).
T11 sequence: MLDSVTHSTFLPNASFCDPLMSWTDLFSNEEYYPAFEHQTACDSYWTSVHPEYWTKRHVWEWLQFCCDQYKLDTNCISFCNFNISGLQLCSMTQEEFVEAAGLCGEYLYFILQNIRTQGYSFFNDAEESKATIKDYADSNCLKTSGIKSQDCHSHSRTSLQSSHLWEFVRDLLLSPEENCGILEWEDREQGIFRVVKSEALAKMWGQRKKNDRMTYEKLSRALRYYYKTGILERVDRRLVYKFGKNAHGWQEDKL
Particulars: protein: recombinant; tags: N-terminal GST; dsDNA, one strand shown. A digest of the protocol: as §1

Experiment [17] addresses T12, ETV3 (Homo sapiens, UniProt P41162-2 1-143).
T12 sequence: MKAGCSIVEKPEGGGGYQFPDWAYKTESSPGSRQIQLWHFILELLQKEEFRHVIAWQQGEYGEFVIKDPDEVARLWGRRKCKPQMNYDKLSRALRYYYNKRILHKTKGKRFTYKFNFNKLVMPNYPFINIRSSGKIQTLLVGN
The conditions noted are these: protein: recombinant; tags: N-terminal GST; dsDNA, one strand shown. A digest of the protocol: as §1

In experiment [18] the target is ETV6 (Homo sapiens, UniProt P41212 1-452). Particulars: protein: recombinant; tags: N-terminal GST; dsDNA, one strand shown. A digest of the protocol: as §1
Chain of ETV6 (P41212 whole entry): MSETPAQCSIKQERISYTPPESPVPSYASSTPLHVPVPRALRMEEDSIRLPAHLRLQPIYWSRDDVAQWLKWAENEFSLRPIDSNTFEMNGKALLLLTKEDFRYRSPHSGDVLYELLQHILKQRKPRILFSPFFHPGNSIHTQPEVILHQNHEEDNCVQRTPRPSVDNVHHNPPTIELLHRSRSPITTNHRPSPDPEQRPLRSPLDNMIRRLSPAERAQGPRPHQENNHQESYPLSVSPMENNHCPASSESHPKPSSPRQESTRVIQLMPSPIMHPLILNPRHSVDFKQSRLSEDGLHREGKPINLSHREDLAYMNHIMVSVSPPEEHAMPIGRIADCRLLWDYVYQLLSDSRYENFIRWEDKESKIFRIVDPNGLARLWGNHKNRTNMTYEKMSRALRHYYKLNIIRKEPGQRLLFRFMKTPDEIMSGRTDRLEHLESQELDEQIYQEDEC

Chain of HSF1 (Q00613 whole entry): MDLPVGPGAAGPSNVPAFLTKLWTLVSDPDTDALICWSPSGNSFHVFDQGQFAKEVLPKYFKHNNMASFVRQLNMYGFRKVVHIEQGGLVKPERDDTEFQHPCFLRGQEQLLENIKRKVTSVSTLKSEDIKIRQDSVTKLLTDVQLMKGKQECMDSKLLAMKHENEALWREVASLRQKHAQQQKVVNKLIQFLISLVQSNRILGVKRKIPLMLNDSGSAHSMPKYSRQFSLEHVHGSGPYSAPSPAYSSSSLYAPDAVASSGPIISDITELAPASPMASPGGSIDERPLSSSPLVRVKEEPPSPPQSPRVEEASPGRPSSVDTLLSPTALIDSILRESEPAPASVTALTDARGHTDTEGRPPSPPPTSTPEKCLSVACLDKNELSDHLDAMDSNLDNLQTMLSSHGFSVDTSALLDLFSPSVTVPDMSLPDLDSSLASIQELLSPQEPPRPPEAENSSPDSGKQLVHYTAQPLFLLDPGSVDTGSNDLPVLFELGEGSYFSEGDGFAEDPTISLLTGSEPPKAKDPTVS
Chain of CRX (O43186 whole entry): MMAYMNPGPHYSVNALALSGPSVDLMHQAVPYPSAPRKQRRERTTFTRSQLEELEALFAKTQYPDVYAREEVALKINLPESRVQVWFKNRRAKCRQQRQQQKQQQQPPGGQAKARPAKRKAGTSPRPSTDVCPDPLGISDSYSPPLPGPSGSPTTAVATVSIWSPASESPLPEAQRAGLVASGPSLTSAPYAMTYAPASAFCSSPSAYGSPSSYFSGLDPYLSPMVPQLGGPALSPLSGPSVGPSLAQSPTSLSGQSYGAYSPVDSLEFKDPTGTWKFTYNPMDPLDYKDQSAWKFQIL
Chain of ETV5 (P41161 whole entry): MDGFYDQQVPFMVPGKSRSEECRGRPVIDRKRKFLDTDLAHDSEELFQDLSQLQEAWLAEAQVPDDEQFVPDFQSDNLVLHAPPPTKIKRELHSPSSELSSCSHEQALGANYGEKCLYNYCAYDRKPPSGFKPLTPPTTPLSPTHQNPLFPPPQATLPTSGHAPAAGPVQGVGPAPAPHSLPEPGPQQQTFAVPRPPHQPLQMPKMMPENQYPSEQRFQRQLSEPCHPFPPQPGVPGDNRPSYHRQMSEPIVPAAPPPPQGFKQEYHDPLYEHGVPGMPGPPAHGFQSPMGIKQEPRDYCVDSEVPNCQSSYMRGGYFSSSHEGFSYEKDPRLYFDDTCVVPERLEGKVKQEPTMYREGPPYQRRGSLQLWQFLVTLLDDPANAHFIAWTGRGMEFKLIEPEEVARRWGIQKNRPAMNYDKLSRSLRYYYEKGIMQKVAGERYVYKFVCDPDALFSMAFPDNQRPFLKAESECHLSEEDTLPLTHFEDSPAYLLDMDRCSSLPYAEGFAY
Chain of ELF4 (Q99607 whole entry): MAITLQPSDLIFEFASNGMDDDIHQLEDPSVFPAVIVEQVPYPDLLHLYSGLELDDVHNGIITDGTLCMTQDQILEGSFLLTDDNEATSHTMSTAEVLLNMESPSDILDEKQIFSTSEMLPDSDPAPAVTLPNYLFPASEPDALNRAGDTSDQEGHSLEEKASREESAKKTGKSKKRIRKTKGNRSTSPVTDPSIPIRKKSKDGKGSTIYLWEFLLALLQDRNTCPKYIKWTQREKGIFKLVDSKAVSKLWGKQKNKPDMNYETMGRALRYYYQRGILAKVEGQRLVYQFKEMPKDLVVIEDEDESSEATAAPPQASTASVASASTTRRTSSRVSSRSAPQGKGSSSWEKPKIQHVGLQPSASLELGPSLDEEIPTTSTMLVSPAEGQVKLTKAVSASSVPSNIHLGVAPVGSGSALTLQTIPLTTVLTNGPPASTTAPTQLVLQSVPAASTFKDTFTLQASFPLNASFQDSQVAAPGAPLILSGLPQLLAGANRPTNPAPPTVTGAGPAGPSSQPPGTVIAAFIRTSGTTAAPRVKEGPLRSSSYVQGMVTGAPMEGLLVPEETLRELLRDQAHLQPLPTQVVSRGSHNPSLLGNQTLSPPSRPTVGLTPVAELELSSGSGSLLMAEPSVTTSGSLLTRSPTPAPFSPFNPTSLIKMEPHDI
Chain of ETV1 (P50549 whole entry): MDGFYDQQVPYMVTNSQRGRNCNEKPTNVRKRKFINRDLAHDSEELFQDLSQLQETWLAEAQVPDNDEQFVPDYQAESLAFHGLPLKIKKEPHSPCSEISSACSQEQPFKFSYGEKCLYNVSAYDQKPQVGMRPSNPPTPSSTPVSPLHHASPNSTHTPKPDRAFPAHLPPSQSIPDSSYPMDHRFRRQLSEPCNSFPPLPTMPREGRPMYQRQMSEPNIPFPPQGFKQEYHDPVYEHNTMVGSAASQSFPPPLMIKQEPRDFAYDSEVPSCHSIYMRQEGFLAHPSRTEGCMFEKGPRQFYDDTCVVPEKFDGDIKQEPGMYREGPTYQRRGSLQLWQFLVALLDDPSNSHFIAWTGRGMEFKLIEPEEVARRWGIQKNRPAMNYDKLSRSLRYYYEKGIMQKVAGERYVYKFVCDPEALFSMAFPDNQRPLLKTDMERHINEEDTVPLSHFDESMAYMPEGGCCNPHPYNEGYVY

For the sequence AACTTT, the binding signal in experiment [1] is 1.18 fold enrichment (6-mer frequency, TF over GST control); in experiment [2], 1.19 fold enrichment (6-mer frequency, TF over GST control); in experiment [3], 1.68 fold enrichment (6-mer frequency, TF over GST control); in experiment [4] it was 1.45 fold enrichment (6-mer frequency, TF over GST control); in [5], 1.19 fold enrichment (6-mer frequency, TF over GST control); in experiment [6], 1.32 fold enrichment (6-mer frequency, TF over GST control). Moreover, the binding signal was 1.3 fold enrichment (6-mer frequency, TF over GST control) in experiment [7]; 1.33 fold enrichment (6-mer frequency, TF over GST control) in experiment [8]; 1.27 fold enrichment (6-mer frequency, TF over GST control) in [9]; 1.23 fold enrichment (6-mer frequency, TF over GST control) in experiment [10]; 1.27 fold enrichment (6-mer frequency, TF over GST control) in [11]; 1.26 fold enrichment (6-mer frequency, TF over GST control) in experiment [12]. For the same sequence, the binding signal in [13] is 1.2 fold enrichment (6-mer frequency, TF over GST control); in experiment [14], 1.17 fold enrichment (6-mer frequency, TF over GST control); in experiment [15], 1.2 fold enrichment (6-mer frequency, TF over GST control); in experiment [16], 1.3 fold enrichment (6-mer frequency, TF over GST control); in experiment [17], 1.4 fold enrichment (6-mer frequency, TF over GST control); in [18], 1.22 fold enrichment (6-mer frequency, TF over GST control).
